Experimental data: PubChem BioAssay (EPA / NIEHS)
Results filed as inconclusive are left out. The source made the active and inactive calls. Rule for the calls, unless noted: active = hit-call score of the fitted dose curve at least 0.9, where 1 is the maximum; inconclusive = response in the unintended direction; inactive = score below 0.9.

Columns and labels:
[1] = ATG_TAL_CIS: Attagene CIS-FACTORIAL HepG2 Assay for human TAL Basal Promoter (AID 2282966; active = hit-call score of the fitted dose curve at least 0.9, where 1 is the maximum; inactive = score below 0.9;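 note: background control endpoint measuring basal TAL promoter reporter mRNA not a specific factor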); conditions: HepG2 Attagene cis-factorial TAL promoter reporter; actives raise or lower the signal
Method in brief: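 Basal-promoter background-control endpoint from a multiplexed HepG2 reporter panel. Cells were exposed 24 h, then reporter mRNA was read by RT-PCR/CE fluorescence and fitted in both directions relative to DMSO.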

[2] = ATG_TGFb_CIS: Attagene CIS-FACTORIAL HepG2 Assay for human Transforming Growth Factor (TGF) (AID 2282967; active = hit-call score of the fitted dose curve at least 0.9, where 1 is the maximum; inactive = score below 0.9); conditions: HepG2 Attagene CIS TGFb reporter, mRNA transcription; actives raise or lower the signal
Method in brief: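 Transcript-level reporter readout: HepG2 transfectants, 24 h exposure, RNA to cDNA, reporter-specific PCR, fluorescent primer extension, capillary sizing against ROX standards. Gain- or loss-of-signal relative to DMSO.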

[3] = ATG_VDRE_CIS: Attagene CIS-FACTORIAL HepG2 Assay for human Vitamin D Receptor Element (VDRE) (AID 2282968; active = hit-call score of the fitted dose curve at least 0.9, where 1 is the maximum; inactive = score below 0.9); conditions: HepG2 VDRE cis-reporter transcription, actives raise or lower the signal
Method in brief: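 Transfected HepG2 reporter cells, chemical treatment 24 h. RNA isolated, cDNA amplified with reporter-specific primers, products analysed by capillary electrophoresis. Endpoint fitted in both directions versus DMSO.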

[4] = biological target: X-box-binding protein 1 (Homo sapiens) (UniProt P17861); assay: ATG_Xbp1_CIS: Attagene CIS-FACTORIAL HepG2 Assay for human X-box Binding Protein 1 (XBP1) (AID 2282972; active = hit-call score of the fitted dose curve at least 0.9, where 1 is the maximum; inactive = score below 0.9); conditions: HepG2 XBP1 cis-element reporter, Attagene multiplex; actives raise or lower the signal
Method in brief: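 Changes in reporter transcript abundance, read by RT-PCR and capillary electrophoresis, reflect endogenous transcription factor activity. Transfected HepG2 cells received compound for 24 hours; DMSO defined baseline for bidirectional analysis.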

[5] = ATG_M_19_TRANS: Attagene TRANS-FACTORIAL HepG2 Assay for M19 Transcription Factor (Internal Marker) (AID 2282974); conditions: HepG2 Attagene TRANS-FACTORIAL M19 internal marker reporter
Method in brief: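 Gain-of-signal in reporter mRNA, relative to DMSO, was scored from capillary electrophoresis fluorescence. HepG2 cells carried transiently transfected multiple reporter transcription units and were incubated with test chemicals for 24 h.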

[6] = ATG_GAL4_TRANS: Attagene TRANS-FACTORIAL HepG2 Assay for GAL4 (Internal Marker) (AID 2282976); conditions: HepG2 Attagene TRANS GAL4 internal marker reporter
Method in brief: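 Background-control readout: GAL4-UAS reporter transcript in transiently transfected HepG2 cells after 24 h compound exposure. Measured by RT-PCR, 6-FAM primer extension, HpaI digest and capillary electrophoresis; gain-of-signal fit versus DMSO.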

[7] = biological target: Bile acid receptor (Homo sapiens) (UniProt Q96RI1); assay: ATG_FXR_TRANS: Attagene TRANS-FACTORIAL HepG2 Assay for Farnesoid X Receptor (FXR) (AID 2282979); conditions: HepG2 Attagene TRANS FXR-GAL4 reporter transcription;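 note: hits raise reporter mRNA above DMSO so AC50 marks FXR activation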
Method in brief: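 HepG2 cells were transiently transfected with GAL4-UAS reporters driven by chimeric NR-Gal4 proteins and dosed for 24 h. Reporter mRNA was quantified by RT-PCR, fluorescent labelling, HpaI digestion and capillary electrophoresis, with gain of signal scored versus DMSO.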

[8] = biological target: Oxysterols receptor LXR-alpha (Homo sapiens) (UniProt Q13133); assay: ATG_LXRa_TRANS: Attagene TRANS-FACTORIAL HepG2 Assay for human Liver X Receptor alpha (LXRa) (AID 2282980); conditions: HepG2 Attagene TRANS reporter, LXRa transactivation
Method in brief: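 HepG2 cells transiently transfected with GAL4-UAS reporter units for chimeric NR-Gal4 proteins, exposed to chemicals for 24 h. Reporter mRNA quantified by RT-PCR and capillary electrophoresis; gain of signal fitted relative to DMSO.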

[9] = biological target: Transcriptional activator Myb (Homo sapiens) (UniProt P10242); assay: ATG_Myb_CIS: Attagene CIS-FACTORIAL HepG2 Assay for human Myeloblastosis (Myb) Proto-Oncogene Transcription Factor (AID 2282986; active = hit-call score of the fitted dose curve at least 0.9, where 1 is the maximum; inactive = score below 0.9); conditions: HepG2 Attagene CIS-FACTORIAL Myb reporter transcription; actives raise or lower the signal
Method in brief: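 Multiplexed cis-reporter system in HepG2: transient transfection, 24 h treatment, mRNA readout by RT-PCR and capillary electrophoresis. Both increases and decreases are scored versus DMSO negative control.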

[10] = biological target: Oxysterols receptor LXR-beta (Homo sapiens) (UniProt P55055); assay: ATG_LXRb_TRANS: Attagene TRANS-FACTORIAL HepG2 Assay for human Liver X Receptor beta (LXRb) (AID 2282981); conditions: HepG2 Attagene TRANS GAL4-LXRb reporter, mRNA
Method in brief: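 Liver-derived HepG2 cells transfected with Gal4-responsive reporters were dosed for 24 h. Activation was scored as rise in reporter mRNA, by RT-PCR and capillary electrophoresis, above DMSO baseline.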

[11] = biological target: Estrogen receptor (Homo sapiens) (UniProt P03372); assay: ATG_ERa_TRANS: Attagene TRANS-FACTORIAL HepG2 Assay for human Estrogen Receptor alpha (ERa) (AID 2282970); conditions: HepG2 Attagene TRANS ERa GAL4 reporter, mRNA
Method in brief: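 Gal4-fusion ERa transactivation, measured as reporter transcript level in transiently transfected HepG2 cells. Exposure 24 h; RT-PCR plus capillary electrophoresis with fluorescence detection.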

[12] = biological target: Steroid hormone receptor ERR1 (Homo sapiens) (UniProt P11474); assay: ATG_ERRa_TRANS: Attagene TRANS-FACTORIAL HepG2 Assay for human Estrogen-Related Receptor alpha (ERRa) (AID 2282971); conditions: HepG2 Attagene TRANS reporter, ERRa transactivation
Method in brief: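 HepG2 cells transiently transfected with GAL4-UAS reporter units and chimeric NR-Gal4 constructs; after 24 hour compound incubation, reporter mRNA quantified by RT-PCR, fluorescent labelling and capillary electrophoresis, gain of signal versus DMSO.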

[13] = biological target: Hepatocyte nuclear factor 4-alpha (Homo sapiens) (UniProt P41235); assay: ATG_HNF4a_TRANS: Attagene TRANS-FACTORIAL HepG2 Assay for human Hepatocyte Nuclear Factor 4 alpha (HNF4a) (AID 2282982); conditions: HepG2 HNF4a transactivation reporter, mRNA readout
Method in brief: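 Using HepG2 liver cells transfected with GAL4-UAS reporter units, chemical-induced mRNA increases were assessed after 24 hours. Fluorescent RT-PCR fragments were separated by capillary electrophoresis and compared with DMSO negative controls.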

[14] = ATG_M_32_TRANS: Attagene TRANS-FACTORIAL HepG2 Assay for M32 Transcription Factor (Internal Marker) (AID 2282984); conditions: HepG2 Attagene TRANS M32 internal marker reporter
Method in brief: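 Fluorescence-detected mRNA induction, HepG2 liver cells, 24 h after dosing. Multiple GAL4-UAS reporter units introduced by transient transfection; background-control endpoint analysed for gain of signal against DMSO.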

[15] = biological target: Nuclear receptor subfamily 4 group A member 2 (Homo sapiens) (UniProt P43354); assay: ATG_NURR1_TRANS: Attagene TRANS-FACTORIAL HepG2 Assay for human Nuclear Receptor Related Protein 1 (NURR1) (AID 2282985); conditions: HepG2 Attagene TRANS reporter, mRNA readout
Method in brief: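 Chimeric NR-Gal4 proteins were expressed in human HepG2 cells bearing GAL4-UAS reporter units, and induced reporter mRNA was quantified 24 h post-dosing by RT-PCR and capillary electrophoresis.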

[16] = biological target: Glucocorticoid receptor (Homo sapiens) (UniProt P04150); assay: ATG_GR_TRANS: Attagene TRANS-FACTORIAL HepG2 Assay for human Glucocorticoid Receptor (GR) (AID 2282978); conditions: HepG2 Attagene TRANS GR reporter, mRNA transcription;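 note: activators score as hits since higher reporter transcript over DMSO is fitted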
Method in brief: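 HepG2 transient transfection, multiple reporter units, GAL4-UAS under NR-GAL4 chimera control. 24 h treatment. Reporter mRNA by RT-PCR/CE fluorescence, DMSO as negative control.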

[17] = biological target: Nuclear receptor subfamily 1 group I member 3 (Homo sapiens) (UniProt Q14994); assay: ATG_CAR_TRANS: Attagene TRANS-FACTORIAL HepG2 Assay for human Constitutive Androstane Receptor (CAR) (AID 2282969); conditions: HepG2 Attagene TRANS-FACTORIAL CAR reporter;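 note: activators raise reporter mRNA above DMSO so AC50 marks induction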
Method in brief: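 Steps: transient transfection of HepG2 with multiple GAL4-UAS reporter units; 24 h compound incubation; RNA isolation, RT-PCR, 6-FAM primer extension, HpaI digest; capillary electrophoresis. Gain-of-signal relative to DMSO negative control.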

[18] = ATG_M_06_TRANS: Attagene TRANS-FACTORIAL HepG2 Assay for M06 Transcription Factor (Internal Marker) (AID 2282983); conditions: HepG2 Attagene TRANS M06 internal marker reporter
Method in brief: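 mRNA levels of a reporter transcript, quantified as FAM fluorescence on capillary electrophoresis, served as readout. HepG2 cells expressing exogenous GAL4-chimera reporter constructs were exposed for 24 h. Gain of signal over DMSO was evaluated.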

[19] = biological target: Estrogen-related receptor gamma (Homo sapiens) (UniProt P62508); assay: ATG_ERRg_TRANS: Attagene TRANS-FACTORIAL HepG2 Assay for human Estrogen-Related Receptor gamma (ERRg) (AID 2282977); conditions: HepG2 Attagene TRANS reporter, ERRg transactivation;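 note: hits increase reporter signal over DMSO so potencies reflect activators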
Method in brief: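 Exogenous NR-Gal4 chimera activity was assessed in HepG2 cells bearing transfected GAL4-UAS reporters. After 24 h dosing, total RNA underwent RT-PCR, fluorescent primer extension and HpaI digestion before capillary electrophoresis, with gain of signal scored against DMSO.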

Sequence of Steroid hormone receptor ERR1 (Homo sapiens) (P11474 whole entry, looked up, the tested form may be a part): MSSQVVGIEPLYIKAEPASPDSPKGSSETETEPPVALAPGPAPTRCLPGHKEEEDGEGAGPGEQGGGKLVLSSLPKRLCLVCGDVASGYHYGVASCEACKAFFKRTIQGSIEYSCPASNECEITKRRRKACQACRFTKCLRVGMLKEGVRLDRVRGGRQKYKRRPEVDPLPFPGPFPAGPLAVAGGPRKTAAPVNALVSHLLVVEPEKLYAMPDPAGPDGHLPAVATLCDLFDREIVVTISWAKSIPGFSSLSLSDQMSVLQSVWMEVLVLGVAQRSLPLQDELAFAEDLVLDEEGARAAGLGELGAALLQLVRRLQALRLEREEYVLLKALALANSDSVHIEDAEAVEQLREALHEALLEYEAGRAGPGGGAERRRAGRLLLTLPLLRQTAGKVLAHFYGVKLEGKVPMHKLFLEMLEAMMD
Sequence of Bile acid receptor (Homo sapiens) (Q96RI1 whole entry, looked up, the tested form may be a part): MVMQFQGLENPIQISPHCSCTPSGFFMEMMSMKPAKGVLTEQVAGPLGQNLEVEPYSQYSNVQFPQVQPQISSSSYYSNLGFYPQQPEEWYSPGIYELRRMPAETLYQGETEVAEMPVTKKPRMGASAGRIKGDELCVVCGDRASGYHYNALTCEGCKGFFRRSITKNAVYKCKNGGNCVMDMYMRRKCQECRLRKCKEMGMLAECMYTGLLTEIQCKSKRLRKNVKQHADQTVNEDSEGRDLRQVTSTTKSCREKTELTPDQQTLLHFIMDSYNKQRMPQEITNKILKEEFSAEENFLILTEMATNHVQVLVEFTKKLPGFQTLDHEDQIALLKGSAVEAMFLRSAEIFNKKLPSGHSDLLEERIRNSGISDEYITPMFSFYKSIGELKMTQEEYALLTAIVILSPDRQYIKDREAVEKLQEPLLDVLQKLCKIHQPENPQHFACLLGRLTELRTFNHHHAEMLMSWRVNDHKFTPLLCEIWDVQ
Sequence of Glucocorticoid receptor (Homo sapiens) (P04150 whole entry, looked up, the tested form may be a part): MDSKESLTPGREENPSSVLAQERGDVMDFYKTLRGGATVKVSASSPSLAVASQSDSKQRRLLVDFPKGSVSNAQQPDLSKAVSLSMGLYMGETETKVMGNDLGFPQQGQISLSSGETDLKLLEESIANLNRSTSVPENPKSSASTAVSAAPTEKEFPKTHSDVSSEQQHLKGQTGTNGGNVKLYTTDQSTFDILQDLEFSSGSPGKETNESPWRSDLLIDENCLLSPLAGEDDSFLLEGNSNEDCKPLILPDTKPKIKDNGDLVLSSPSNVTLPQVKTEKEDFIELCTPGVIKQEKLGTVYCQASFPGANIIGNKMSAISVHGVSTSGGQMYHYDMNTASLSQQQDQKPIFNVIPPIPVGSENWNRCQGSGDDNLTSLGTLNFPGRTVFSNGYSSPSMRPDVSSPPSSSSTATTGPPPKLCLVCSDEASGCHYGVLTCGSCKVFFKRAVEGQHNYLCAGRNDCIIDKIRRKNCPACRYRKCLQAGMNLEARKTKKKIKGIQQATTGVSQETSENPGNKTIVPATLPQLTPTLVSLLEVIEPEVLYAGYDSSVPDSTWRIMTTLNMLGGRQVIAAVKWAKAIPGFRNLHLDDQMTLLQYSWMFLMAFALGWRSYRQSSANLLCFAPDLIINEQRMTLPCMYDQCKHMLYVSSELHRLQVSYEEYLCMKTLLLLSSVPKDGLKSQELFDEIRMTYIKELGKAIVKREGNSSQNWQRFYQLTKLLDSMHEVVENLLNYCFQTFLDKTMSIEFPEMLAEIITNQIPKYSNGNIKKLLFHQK
Sequence of Oxysterols receptor LXR-beta (Homo sapiens) (P55055 whole entry, looked up, the tested form may be a part): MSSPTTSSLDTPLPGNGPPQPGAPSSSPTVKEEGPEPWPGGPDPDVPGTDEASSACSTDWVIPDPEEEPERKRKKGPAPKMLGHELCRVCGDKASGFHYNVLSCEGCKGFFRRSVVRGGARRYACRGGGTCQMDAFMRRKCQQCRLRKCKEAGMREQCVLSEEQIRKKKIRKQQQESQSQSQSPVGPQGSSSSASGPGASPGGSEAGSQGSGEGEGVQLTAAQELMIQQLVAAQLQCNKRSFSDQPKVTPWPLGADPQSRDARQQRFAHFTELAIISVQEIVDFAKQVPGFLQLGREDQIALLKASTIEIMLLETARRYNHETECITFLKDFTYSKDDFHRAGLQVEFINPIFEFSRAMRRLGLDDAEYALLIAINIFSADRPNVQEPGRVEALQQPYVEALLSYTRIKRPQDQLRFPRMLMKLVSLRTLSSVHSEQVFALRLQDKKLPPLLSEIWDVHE
Sequence of Hepatocyte nuclear factor 4-alpha (Homo sapiens) (P41235 whole entry, looked up, the tested form may be a part): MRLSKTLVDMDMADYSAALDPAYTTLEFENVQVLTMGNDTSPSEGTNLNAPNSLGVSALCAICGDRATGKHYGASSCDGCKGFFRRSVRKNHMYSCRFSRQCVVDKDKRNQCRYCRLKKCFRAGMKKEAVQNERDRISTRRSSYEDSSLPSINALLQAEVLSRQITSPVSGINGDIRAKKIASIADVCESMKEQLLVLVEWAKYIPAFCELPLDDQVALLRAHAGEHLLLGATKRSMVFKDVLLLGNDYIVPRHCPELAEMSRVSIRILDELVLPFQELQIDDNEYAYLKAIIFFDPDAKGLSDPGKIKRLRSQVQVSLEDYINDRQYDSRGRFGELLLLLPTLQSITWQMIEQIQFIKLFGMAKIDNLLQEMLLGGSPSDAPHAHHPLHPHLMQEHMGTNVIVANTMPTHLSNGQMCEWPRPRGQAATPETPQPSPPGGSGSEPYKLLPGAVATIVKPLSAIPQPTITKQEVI
Sequence of Estrogen receptor (Homo sapiens) (P03372 whole entry, looked up, the tested form may be a part): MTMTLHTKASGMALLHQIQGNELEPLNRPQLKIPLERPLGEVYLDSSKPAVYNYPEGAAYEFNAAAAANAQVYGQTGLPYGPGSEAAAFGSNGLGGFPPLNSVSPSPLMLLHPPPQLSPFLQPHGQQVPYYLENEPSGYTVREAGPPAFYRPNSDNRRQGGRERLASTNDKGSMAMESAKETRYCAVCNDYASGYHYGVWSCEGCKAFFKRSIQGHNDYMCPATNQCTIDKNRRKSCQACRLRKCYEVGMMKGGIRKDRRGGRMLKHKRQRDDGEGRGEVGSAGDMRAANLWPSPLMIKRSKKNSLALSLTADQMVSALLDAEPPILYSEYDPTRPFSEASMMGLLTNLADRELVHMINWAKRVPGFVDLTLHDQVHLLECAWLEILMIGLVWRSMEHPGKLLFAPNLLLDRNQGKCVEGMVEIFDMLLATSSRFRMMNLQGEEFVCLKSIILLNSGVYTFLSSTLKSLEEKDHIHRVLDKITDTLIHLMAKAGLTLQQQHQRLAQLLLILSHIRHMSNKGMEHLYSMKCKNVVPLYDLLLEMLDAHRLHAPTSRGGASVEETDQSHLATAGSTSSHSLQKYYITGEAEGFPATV
Sequence of Oxysterols receptor LXR-alpha (Homo sapiens) (Q13133 whole entry, looked up, the tested form may be a part): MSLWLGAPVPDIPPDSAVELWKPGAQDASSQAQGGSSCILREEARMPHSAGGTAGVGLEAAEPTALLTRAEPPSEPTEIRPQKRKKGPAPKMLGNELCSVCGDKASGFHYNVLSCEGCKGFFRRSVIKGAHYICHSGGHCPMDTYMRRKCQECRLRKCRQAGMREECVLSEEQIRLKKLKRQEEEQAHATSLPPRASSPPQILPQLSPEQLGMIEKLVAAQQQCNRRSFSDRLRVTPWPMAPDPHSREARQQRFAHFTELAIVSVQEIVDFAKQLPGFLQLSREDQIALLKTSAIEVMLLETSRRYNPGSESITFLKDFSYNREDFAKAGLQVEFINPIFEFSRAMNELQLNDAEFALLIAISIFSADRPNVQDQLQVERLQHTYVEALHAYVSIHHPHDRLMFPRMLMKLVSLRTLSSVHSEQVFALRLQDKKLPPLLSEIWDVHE
Sequence of Transcriptional activator Myb (Homo sapiens) (P10242 whole entry, looked up): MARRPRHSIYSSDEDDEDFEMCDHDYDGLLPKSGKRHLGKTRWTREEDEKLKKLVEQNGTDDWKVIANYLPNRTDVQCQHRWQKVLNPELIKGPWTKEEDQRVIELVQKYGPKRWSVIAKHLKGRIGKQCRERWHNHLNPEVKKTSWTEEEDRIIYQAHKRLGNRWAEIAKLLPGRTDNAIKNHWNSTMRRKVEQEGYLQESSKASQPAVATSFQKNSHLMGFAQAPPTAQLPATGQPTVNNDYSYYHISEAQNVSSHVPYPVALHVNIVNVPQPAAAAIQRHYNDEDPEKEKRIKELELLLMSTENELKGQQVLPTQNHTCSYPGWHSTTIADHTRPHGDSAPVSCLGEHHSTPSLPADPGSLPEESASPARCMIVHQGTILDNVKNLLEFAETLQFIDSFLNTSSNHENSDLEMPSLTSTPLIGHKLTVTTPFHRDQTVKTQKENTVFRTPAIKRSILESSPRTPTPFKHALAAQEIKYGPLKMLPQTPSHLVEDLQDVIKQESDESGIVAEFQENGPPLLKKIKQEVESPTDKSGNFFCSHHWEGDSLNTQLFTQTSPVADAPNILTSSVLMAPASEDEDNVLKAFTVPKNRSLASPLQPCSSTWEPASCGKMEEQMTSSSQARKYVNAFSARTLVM
Sequence of X-box-binding protein 1 (Homo sapiens) (P17861 whole entry, looked up): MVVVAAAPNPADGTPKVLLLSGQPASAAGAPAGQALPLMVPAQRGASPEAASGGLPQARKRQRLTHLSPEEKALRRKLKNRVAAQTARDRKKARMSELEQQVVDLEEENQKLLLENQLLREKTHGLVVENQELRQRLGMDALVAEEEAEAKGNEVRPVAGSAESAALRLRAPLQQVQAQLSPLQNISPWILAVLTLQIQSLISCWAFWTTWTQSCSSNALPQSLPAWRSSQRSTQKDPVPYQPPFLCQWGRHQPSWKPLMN
Sequence of Nuclear receptor subfamily 1 group I member 3 (Homo sapiens) (Q14994 whole entry, looked up, the tested form may be a part): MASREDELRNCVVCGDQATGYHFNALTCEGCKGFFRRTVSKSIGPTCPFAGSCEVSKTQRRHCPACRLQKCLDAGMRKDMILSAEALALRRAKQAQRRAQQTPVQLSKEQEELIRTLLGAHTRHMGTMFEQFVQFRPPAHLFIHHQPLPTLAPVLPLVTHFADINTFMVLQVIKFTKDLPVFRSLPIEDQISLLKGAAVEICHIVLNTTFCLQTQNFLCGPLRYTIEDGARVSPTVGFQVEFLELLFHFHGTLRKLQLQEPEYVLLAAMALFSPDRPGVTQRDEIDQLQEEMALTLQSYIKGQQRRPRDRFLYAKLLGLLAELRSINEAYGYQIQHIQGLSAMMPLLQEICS

## CCCCCC(=O)OCC
[1]
  outcome: inactive
[2]
  outcome: inactive
[3]
  outcome: inactive
[4]
  outcome: inactive
[5]
  outcome: inactive
[6]
  outcome: inactive
[7]
  outcome: inactive
[8]
  outcome: inactive
[9]
  outcome: inactive

## CC1CC(=O)CC(C)(C)C1 (configuration not stated)
[1]
  outcome: inactive
[2]
  outcome: inactive
[3]
  outcome: inactive
[4]
  outcome: inactive
[8]
  outcome: inactive
[10]
  outcome: inactive
[9]
  outcome: inactive

## NNS(=O)(=O)c1ccc(Oc2ccc(S(=O)(=O)NN)cc2)cc1
[1]
  outcome: inactive
[2]
  outcome: inactive
[3]
  outcome: inactive
[11]
  outcome: inactive
[12]
  outcome: inactive
[4]
  outcome: inactive
[5]
  outcome: inactive
[6]
  outcome: inactive
[8]
  outcome: inactive
[10]
  outcome: inactive
[13]
  outcome: inactive
[14]
  outcome: inactive
[15]
  outcome: inactive

## CCCCCCCCCCCCCC(=O)OC(C)C
[1]
  outcome: inactive
[2]
  outcome: inactive
[3]
  outcome: inactive
[11]
  outcome: inactive
[4]
  outcome: inactive
[6]
  outcome: inactive
[16]
  outcome: inactive
[8]
  outcome: inactive
[10]
  outcome: inactive
[13]
  outcome: inactive
[14]
  outcome: inactive
[15]
  outcome: inactive
[9]
  outcome: inactive

## CCCC/C=C/C=C\C=O
[1]
  outcome: inactive
[3]
  AC50: 6.51 µM (active)
[11]
  outcome: inactive
[4]
  AC50: 178 µM (active)
[5]
  outcome: inactive
[6]
  outcome: inactive
[7]
  outcome: inactive
[10]
  outcome: inactive
[14]
  outcome: inactive
[9]
  outcome: inactive

## C[Si]1(C)O[Si](C)(C)O[Si](C)(C)O[Si](C)(C)O[Si](C)(C)O1
[1]
  outcome: inactive
[3]
  outcome: inactive
[17]
  outcome: inactive
[4]
  outcome: inactive
[5]
  outcome: inactive
[6]
  outcome: inactive
[16]
  outcome: inactive
[10]
  outcome: inactive
[18]
  outcome: inactive
[14]
  outcome: inactive
[9]
  outcome: inactive

## CCCCc1ccc(Cl)cc1
[1]
  outcome: inactive
[2]
  outcome: inactive
[3]
  outcome: inactive
[11]
  outcome: inactive
[4]
  outcome: inactive
[6]
  outcome: inactive
[7]
  outcome: inactive
[18]
  outcome: inactive
[14]
  outcome: inactive
[15]
  outcome: inactive
[9]
  outcome: inactive

## COC(OC)(C(=O)c1ccccc1)c1ccccc1
[1]
  outcome: inactive
[3]
  AC50: 5.89 µM (active)
[11]
  AC50: 817 nM (active)
[12]
  outcome: inactive
[4]
  outcome: inactive
[6]
  outcome: inactive
[19]
  outcome: inactive
[13]
  outcome: inactive
[18]
  outcome: inactive
[15]
  outcome: inactive
[9]
  outcome: inactive

## CCc1cccc(CC)c1
[1]
  outcome: inactive
[2]
  outcome: inactive
[11]
  outcome: inactive
[4]
  outcome: inactive
[6]
  outcome: inactive
[16]
  outcome: inactive
[7]
  outcome: inactive
[8]
  outcome: inactive
[9]
  outcome: inactive

## CCCCCCOc1ccc(N)cc1
[1]
  outcome: inactive
[2]
  outcome: inactive
[17]
  outcome: inactive
[11]
  outcome: inactive
[12]
  outcome: inactive
[4]
  outcome: inactive
[7]
  outcome: inactive
[18]
  outcome: inactive
[14]
  outcome: inactive
[9]
  outcome: inactive

## CC(=O)CCC=C(C)C
[1]
  outcome: inactive
[2]
  outcome: inactive
[3]
  outcome: inactive
[11]
  outcome: inactive
[4]
  outcome: inactive
[6]
  outcome: inactive
[19]
  outcome: inactive
[8]
  outcome: inactive
[9]
  outcome: inactive

## O=C(O)C1CCC(C(=O)O)CC1 (configuration not stated)
[1]
  outcome: inactive
[2]
  outcome: inactive
[3]
  outcome: inactive
[11]
  outcome: inactive
[4]
  outcome: inactive
[18]
  outcome: inactive
[15]
  outcome: inactive
[9]
  outcome: inactive

## Nc1ccnc(=O)[nH]1
[1]
  outcome: inactive
[2]
  outcome: inactive
[3]
  outcome: inactive
[11]
  outcome: inactive
[4]
  outcome: inactive
[5]
  outcome: inactive
[10]
  outcome: inactive
[18]
  outcome: inactive
[14]
  outcome: inactive
[15]
  outcome: inactive
[9]
  outcome: inactive
